Test results from PubChem BioAssay.

How the values were obtained:
[1] = tested on: Human papillomavirus type 1a protein E7 (residues 44-93); assay: HPV1a E7 fragment binders on microarrays, primary screen, biochemical, small-molecule microarray, residues 44-93, 635 nm fluorescence (AID 1108); conditions: small-molecule microarray binding, fluorescence 635 nm; higher = more signal;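 also: E7 fragment applied at 1 µg/mL in TBST for 1 h at 4 C; score combines spot fluorescence with its signal to noise ratio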
[2] = modulators of HCV replicon luciferase signal, primary screen, HCV replication inhibitor project, Huh7 cells, luciferase reporter (AID 1109); conditions: 48 h, higher = more signal;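 also: huh7 hepatoma cells harbouring a luciferase neomycin HCV replicon reporter; luciferase luminescence as measure of HCV replicon replication; test concentration not given here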
[3] = target: Left-right determination factor 2 (Homo sapiens) (UniProt O00292); assay: LEFTY2 binders on small-molecule microarrays, primary screen, biochemical, small-molecule microarray, 635 nm fluorescence scan (AID 1110); conditions: LEFTY2 binding, higher = more signal
Left-right determination factor 2 (Homo sapiens), sequence (O00292 whole entry, looked up): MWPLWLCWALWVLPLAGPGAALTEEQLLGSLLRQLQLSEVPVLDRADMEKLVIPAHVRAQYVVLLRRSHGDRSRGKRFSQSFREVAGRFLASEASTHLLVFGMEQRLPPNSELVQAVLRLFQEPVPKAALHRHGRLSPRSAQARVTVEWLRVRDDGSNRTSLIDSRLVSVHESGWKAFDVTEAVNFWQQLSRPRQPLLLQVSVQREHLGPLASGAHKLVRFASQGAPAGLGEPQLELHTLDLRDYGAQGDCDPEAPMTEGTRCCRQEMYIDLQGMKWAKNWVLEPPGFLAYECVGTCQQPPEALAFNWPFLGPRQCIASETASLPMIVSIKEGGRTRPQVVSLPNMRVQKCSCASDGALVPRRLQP

[4] = target: Calmodulin-1 (Homo sapiens) (UniProt P0DP23); assay: CALM1 binders on microarrays, EGTA buffer, profiling panel, biochemical, small-molecule microarray, Cy5-labelled CALM1 (AID 1111); conditions: Cy5-CALM1 binding fluorescence, higher = more signal;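 also: labelled calmodulin applied in Tris saline Tween buffer holding calcium plus EGTA and DTT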
[5] = target: Calmodulin-1 (Homo sapiens) (UniProt P0DP23); assay: calcium-bound CALM1 binders on microarrays, profiling panel, artefact control for SMM control-protein annotation, biochemical, small-molecule microarray, Cy5-labelled CALM1, plus calcium (AID 1112); conditions: Cy5-CALM1 binding fluorescence, higher = more signal;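 also: score merges spot fluorescence with signal to noise from triplicate slides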
[6] = small-molecule microarray binders of probe aWnt5a, primary screen, biochemical, biotinylated probe, 635/667 nm fluorescence (AID 1113); conditions: higher = more signal;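 also: score merges 667 nm fluorescence intensity with signal-to-noise per printed feature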
[7] = small-molecule microarray binders of probe aShh, primary screen, biochemical, biotinylated probe, 635/667 nm fluorescence (AID 1114); conditions: higher = more signal;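 also: probe is biotin-labelled aShh protein from a stem cell growth factor screen; measures binding of labelled protein to compounds printed on the slide; score merges feature fluorescence at 667 nm with signal-to-noise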
[8] = small-molecule microarray binders of probe aNog, primary screen, biochemical, biotinylated probe, 635/667 nm fluorescence (AID 1115); conditions: higher = more signal;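 also: probe is biotinylated aNog protein used at 0.15 µg/mL for 1 h at 4 C; z-score combines 667 nm fluorescence of each spot with its signal to noise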
[9] = target: Torsin-1A-interacting protein 1 (Homo sapiens) (UniProt Q5JTV8); assay: LAP1 binders from COS7 cell lysate, primary screen, small-molecule microarray, 635/667 nm fluorescence (AID 1116); conditions: COS7-hLAP1 lysate binding, 635 nm fluorescence, higher = more signal
Torsin-1A-interacting protein 1 (Homo sapiens), sequence (Q5JTV8 whole entry, looked up): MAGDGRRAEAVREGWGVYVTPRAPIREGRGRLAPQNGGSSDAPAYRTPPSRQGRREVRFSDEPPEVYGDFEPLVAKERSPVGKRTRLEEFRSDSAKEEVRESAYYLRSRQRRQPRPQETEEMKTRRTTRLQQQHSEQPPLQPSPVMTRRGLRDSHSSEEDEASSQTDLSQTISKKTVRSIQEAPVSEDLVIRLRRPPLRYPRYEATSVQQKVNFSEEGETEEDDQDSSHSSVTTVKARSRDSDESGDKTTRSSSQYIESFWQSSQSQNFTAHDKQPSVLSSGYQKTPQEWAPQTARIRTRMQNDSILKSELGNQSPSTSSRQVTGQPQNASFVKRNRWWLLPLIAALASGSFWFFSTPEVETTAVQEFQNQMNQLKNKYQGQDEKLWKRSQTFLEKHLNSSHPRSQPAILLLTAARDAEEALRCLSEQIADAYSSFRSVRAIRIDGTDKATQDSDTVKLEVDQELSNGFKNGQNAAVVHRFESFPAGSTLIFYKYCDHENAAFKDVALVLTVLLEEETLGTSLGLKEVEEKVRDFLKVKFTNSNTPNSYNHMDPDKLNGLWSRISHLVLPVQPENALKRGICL

[10] = target: Alpha-bungarotoxin (Bungarus multicinctus) (UniProt P60615); assay: alpha-bungarotoxin binders on microarray, profiling panel, artefact control for SMM control protein annotation, biochemical, small-molecule microarray, Alexa647 label, 635/667 nm fluorescence (AID 1117); conditions: alpha-BTX-A647 binding fluorescence, higher = more signal
Alpha-bungarotoxin (Bungarus multicinctus), sequence (P60615 whole entry, looked up): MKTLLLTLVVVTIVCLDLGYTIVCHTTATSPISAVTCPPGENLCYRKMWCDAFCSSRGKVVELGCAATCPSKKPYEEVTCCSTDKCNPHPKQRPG

Row | Compound | composite z-score [1] | z-score [2] | composite z-score [3] | composite z-score [4] | composite z-score [5] | composite z-score [6] | composite z-score [7] | composite z-score [8] | composite z-score [9] | composite z-score [10]
1 | CC[C@@H]1C=C(C(=O)O)[C@H](c2ccc(C)cc2)N1S(=O)(=O)c1ccc(C)cc1 | 0.878 | -0.315 | -0.925 | 0.846 | 0.515 | -0.096 | 0.0048 | -0.126 | 0.24 | 0.671
2 | OCCCC1=CC(C2CC2)N(Cc2cccc(OC(F)(F)F)c2)CC1 (stereo not given) | -0.928 | -1.32 | -0.119 | -0.968 | 0.115 | -0.178 | -0.321 | -0.641 | 1 | -0.478
3 | Cc1ccc(/C=C/C=O)cc1 | 0.134 | 0.626 | -0.419 | 0.619 | -0.524 | -0.213 | -0.0146 | -0.299 | -0.0785 | 0.185
4 | O=C1NC(=O)C2C1C=CC(C(O)C1CC=CCC1)N2Nc1ccccn1 (stereo not given) | -0.643 | -0.268 | 0.571 | -0.282 | -0.589 | -0.0643 | -0.147 | -0.0852 | 1.22 | -0.29
5 | C=CCNC(=O)[C@H]1[C@@H]2C(=O)O[C@@H](c3ccccc3)[C@@H](c3ccccc3)N2[C@@H](c2ccc(O)cc2)[C@]12C(=O)Nc1ccc(C#CCCO)cc12 | -0.336 | 0.142 | 0.185 | -0.314 | 0.107 | -0.124 | 0.0982 | -0.161 | -0.428 | -0.503
6 | O=C1C2C=CC(C(O)COCc3ccccc3)N(Nc3ccc([N+](=O)[O-])cc3)C2C(=O)N1c1ccccc1 (stereo not given) | 1.44 | -1.36 | 0.308 | 0.823 | -0.432 | 0.0317 | 0.213 | 0.525 | 0.548 | 1.31
7 | COc1ccccc1CN1C(=O)c2ccccc2[C@@H](C(=O)NCc2ccccc2)[C@@H]1c1ccc(CO)cc1 | 0.841 | -1.01 | 0.0458 | -0.473 | -0.181 | -0.124 | -0.374 | -0.416 | 0.404 | 1.78
8 | C=CCOC(=O)[C@H]1[C@@H]2C(=O)O[C@@H](c3ccccc3)[C@@H](c3ccccc3)N2[C@@H](c2ccc(OCCOC(=O)[C@H]3C[C@H]4C(=O)N[C@@H](CCCCN(C)C)C(=O)N4[C@H]3c3cccc(OCCO)c3)cc2)[C@]12C(=O)Nc1ccc(I)cc12 | 1.4 | -2.45 | 0.713 | -0.0131 | -0.12 | 0.108 | 0.0671 | 1.18 | 0.811 | 1.27
9 | COC(=O)[C@@]1(Cc2ccccc2)[C@H]2c3cc(C(=O)N4CCCC4)n(Cc4ccc(O)c(OC)c4)c3C[C@H]2CN1C(=O)c1ccccc1 | 1.35 | -1.7 | -0.943 | 0.556 | 0.0466 | 0.288 | 1.14 | 1.11 | 0.53 | -0.142
10 | CCOC(=O)C[C@H]1[C@H](OC(=O)c2ccc(-c3ccccc3)cc2)[C@@H](NC(=O)c2ccccc2)c2cc(OCCCO)ccc2N1C(=O)c1ccc2ccccc2n1 | 1.29 | -1.09 | -0.196 | 1.2 | 0.963 | -0.0643 | -0.0011 | 0.176 | 0.629 | 0.552
11 | C[N+](C)(C)CCCC[C@@H]1NC(=O)[C@@H]2C[C@H](C(=O)NCCCCCCNC(=O)CS)[C@H](c3ccc(O)cc3)N2C1=O | -0.421 | 0.164 | -0.638 | -0.4 | -0.281 | -0.237 | -0.304 | -0.0721 | 0.958 | 1.33
12 | COC(=O)[C@@]1(Cc2ccccc2)[C@H]2c3cc(C(=O)N(C)C)n(CCc4c[nH]c5ccc(O)cc45)c3C[C@H]2CN1C(=O)c1ccccc1 | 1.32 | -2.07 | -0.119 | 1.2 | 0.0493 | 0.0031 | -0.0146 | 0.843 | 1.48 | 0.194
13 | C=C(CCCC)/C(=C/C[C@@H](OC(C)=O)c1cccc(OCCO)c1)c1cnc2ccccc2c1 | 0.571 | -1.32 | 0.257 | -0.18 | -0.387 | -0.124 | -0.0709 | 0.123 | 0.314 | 1.07
14 | O=C(NC1CC1)[C@@H]1c2ccccc2C(=O)N(C2Cc3ccccc3C2)[C@H]1c1ccc(CO)cc1 | 1.32 | -0.865 | 0.716 | -0.199 | -0.253 | -0.0512 | -0.457 | -0.608 | 0.599 | 0.154
15 | CO[C@H]1O[C@H](CO)[C@@H](OC(=O)Nc2ccc(Oc3ccccc3)cc2)[C@H](OC(=O)Nc2ccc3c(c2)OCO3)[C@@H]1OC(=O)Nc1ccc2c(c1)OCO2 | 0.794 | 0.166 | 0.627 | 1.15 | -0.23 | 0.0374 | 0.246 | 0.565 | 1.37 | 1.26
16 | CCCNC(=O)[C@@H]1c2ccccc2C(=O)N(Cc2ccccc2OC)[C@H]1c1ccc(CO)cc1 | 1.46 | -1.12 | 0.146 | 1.07 | 0.485 | -0.0512 | -0.173 | 0.57 | 0.239 | 1.25
17 | CN(C)C(=O)[C@]1(Cc2ccccc2)N=C(c2ccc(OCCCO)cc2)O[C@@H]1c1ccccc1N=[N+]=[N-] | 1.4 | -2.58 | 0.357 | 1.63 | 0.393 | 0.0926 | 0.398 | -0.0332 | 2.01 | 1.37
18 | COc1ccc(CCNC(=O)[C@@]2(c3ccc([N+](=O)[O-])cc3)CC(=O)N(CC34CC5CC(CC(C5)C3)C4)[C@@H]2c2ccc(CO)cc2I)cc1 | 1.38 | -3.41 | 0.261 | 0.408 | -0.266 | -0.0643 | -0.312 | 0.769 | 0.757 | 0.962
